Test results: paper PMC4552634, “A New Set of Chemical Starting Points with Plasmodium falciparum Transmission-Blocking Potential for Antimalarial Drug Discovery” (PLoS ONE, 2015)
About 3,200 (25%) of roughly 13,000 compounds showed an effect of 50% or more. The list shows a part of the results.

What follows are molecules tested on P. falciparum stage V gametocytes. Settings: 48 h, 5 µM; inhibitor.
Set-up: BacTiter-Glo ATP luminescence viability of purified stage V gametocytes in 384-well plates, per cent inhibition versus DMSO

SMILES | % Inhibition [%]
CC(NC(C)(C)C)C(O)c1ccc(Cl)c(C(F)(F)F)c1 (stereo not drawn) [TCMDC-137910] | -2.927
CC(C)c1ccc(NC(=O)NC2CCN(CCCCCNC(=O)/C=C/c3ccc(Cl)c(Cl)c3)CC2)cc1 [TCMDC-139389] | -3.81
COc1ccc2ncc(Cl)c(N3CCC(CCNCc4ccc5c(n4)NC(=O)CS5)CC3)c2c1.Cl [TCMDC-141958] | 0.05948
CC(C)(C)c1ccc(CN2CCC(CNC(=O)c3cc(-c4cccc(F)c4)cs3)C2)cc1 (stereo not drawn) [TCMDC-134444] | 110.8
O=C(NC1CCN(Cc2ccccc2)CC1)c1cc(-c2ccncc2)nc2ccc(Cl)cc12 [TCMDC-124995] | 9.958
N#Cc1cccc(NC(=O)Nc2cccc(-c3cccc(-c4nc5ccc(F)cc5[nH]4)c3)c2)c1 [TCMDC-133197] | -38
CCOc1ccc(NC(=O)c2cccc(CN3CCCN(Cc4cccc(O)c4)CC3)c2)cc1 [TCMDC-135987] | -4.859
CC(=O)Nc1ncc(C(=O)Nc2cccc(-c3cccc(-c4nc5ccccc5[nH]4)c3)c2)s1 [TCMDC-136911] | 11.96
O=C(Nc1cccc(CN2CCCN(Cc3ccc(O)cc3)CC2)c1)c1ccc(Cl)c(Cl)c1 [TCMDC-141834] | -18.14
CCN(CC)C(=O)C(=O)c1c[nH]c2ccc(Cl)cc12 [TCMDC-131976] | 21.68
CCCSc1nc2c(c(=O)n1CCc1ccccc1)C1(CCCC1)Cc1ccccc1-2 [TCMDC-123890] | -17.67
CCc1cn2c3c(cc(C(=O)N[C@@H](Cc4ccccc4)[C@H](O)CNC4CCCC4)cc13)N(C)S(=O)(=O)CC2 [TCMDC-135803] | 56.31
O=C(NCCCCN1CCN(c2ccc3c(c2)CCC3)CC1)c1ccc(NC(=O)c2ccc(Cl)cc2)cc1 [TCMDC-138512] | -2.19
CC(C)(C)c1ccc(CN2CCC(NC(=O)c3cc(-c4cccc(C(F)(F)F)c4)cs3)C2)cc1 (stereo not drawn) [TCMDC-134475] | 53.3
NC1CCCN(Cc2ccc(-c3ccc(-c4nc5ccc(F)cc5[nH]4)s3)cc2)C1 (stereo not drawn) [TCMDC-133856] | 57.48
O=S(=O)(c1cccc2cccnc12)N1CCN(C2CCCCC2)CC1 [TCMDC-123840] | 8.014
CC(C)n1c(CC2CCN(CC3CCN(C(=O)/C=C/c4ccc(Cl)c(Cl)c4)CC3)CC2)nc2ccccc21 [TCMDC-140372] | 82.38
N#Cc1ccc(-c2ccc(C(=O)NCCCCN3CCC(c4ccncc4)CC3)cc2)cc1 [TCMDC-135811] | -0.7108
CCOc1cc(C)ccc1C1CCN(CCCCNC(=O)c2ccc(NC(=O)c3cc(Cl)cc(Cl)c3)cc2)CC1 [TCMDC-138620] | 9.848
Cn1cnc2nc(NCCc3ccccc3)nc(NCc3cccc4ccccc34)c21 [TCMDC-131862] | 52.06
CCN(CCCN1CCCCC1)c1cc(C)nc(Nc2ccc(C)cc2Br)n1 [TCMDC-132441] | 94.55
CC(=O)c1ccc(N2C(=O)C3C(Cc4ccc(OC(C)(C)C)cc4)NC4(C(=O)N(Cc5ccc(C(C)(C)C)cc5)c5ccccc54)C3C2=O)cc1 (stereo not drawn) [TCMDC-139773] | 1.15

SMILES | % Inhibition [%]
CC1(C)N=C(N)N=C(N)N1OCCCCOc1ccccc1 [TCMDC-131658] | 4.25
COc1cc2nc(N3CCC(c4ccccc4)CC3)nc(NCc3ccc(=O)[nH]c3)c2cc1OC [TCMDC-136497] | -1.844
O=C(NC1CCC(CN2CCC(c3c[nH]c4ccccc34)CC2)CC1)c1ccc(-c2cc(C(F)(F)F)ccc2Cl)o1 (stereo not drawn) [TCMDC-140350] | -5.918
CCn1c(C2CCN(CCC3CCN(C(=O)/C=C/c4ccc(Cl)c(Cl)c4)CC3)CC2)nc2ccccc21 [TCMDC-140221] | -5.757
COc1ccc(-c2cc(C(=O)N3CCc4ccccc43)c3ccccc3n2)cc1OC [TCMDC-123715] | -27.24
O=C(C=Cc1ccc(Cl)c(Cl)c1)NCCCCCN1CCCC(CCCNS(=O)(=O)c2cccc(C(F)(F)F)c2)C1 (stereo not drawn) [TCMDC-139593] | 101.3
CC(Oc1ccc(Cl)cc1)C(=O)Nc1cc(C(F)(F)F)ccc1N1CCOCC1 (stereo not drawn) [TCMDC-125311] | 3.686
CCn1c(Sc2ccc(C#N)c([N+](=O)[O-])c2)nnc1-c1cccc(Cl)c1 [TCMDC-135592] | 10.47
CCOc1c(OC)ccc2c1CCN(CCN1CCC(CNC(=O)c3ccc(-c4ccc(C(F)(F)F)cc4)cc3)CC1)C2 [TCMDC-138806] | 11.85
CCCCOC(=O)c1ccc(NC(=O)Nc2ccc(Cn3ncc(N4CCCNCC4)c(Cl)c3=O)cc2)cc1 [TCMDC-133323] | -2.086
O=C(N[C@@H](CC1CCCCC1)C(=O)NCCN1CCCC1)c1ccc(O)c(-c2cccc(C(F)(F)F)c2)c1 [TCMDC-140811] | 39
CC(C)CNCc1ccc(-c2cccc(CN(C(=O)NCCc3ccccc3)C3CCN(Cc4ccccc4)CC3)c2)cc1 [TCMDC-140615] | 77.17
Cn1cc(C2CCN(CCCCNC(=O)c3ccc(-c4ccc(C(F)(F)F)cc4)c(CO)c3)CC2)c2ccccc21 [TCMDC-138748] | 65.02
Cc1cc(Nc2cccc(C(F)(F)F)c2)nc2ccc(NC(=O)c3ccc(=O)[nH]c3)cc12 [TCMDC-125286] | -51.61
O=C(C=Cc1ccc(F)c(Br)c1)N1CCC(CN2CCC(c3c[nH]c4ccccc34)CC2)CC1 [TCMDC-139914] | -25.75
CC(Cc1ccc(NC(=O)CCCc2ccccc2)cc1)NCCc1cccc(Cl)c1 (stereo not drawn) [TCMDC-139883] | 22.17
c1ccc(Oc2ccc(Nc3ccnc(Nc4cccc(CNCCCN5CCOCC5)c4)n3)cc2)cc1 [TCMDC-138615] | 95.32
O=c1[nH]ccc2nc(N[C@@H]3CCNC3)nc(Nc3cccc(S(=O)(=O)N4CCOCC4)c3)c12 [TCMDC-135047] | 89.83
CCOc1ccc2nc(C)cc(NN=Cc3cccnc3)c2c1 [TCMDC-142047] | 3.839
Cc1csc(-c2ncc(OC[C@@H](N)Cc3ccccc3)cc2-c2ccc3n[nH]c(C)c3c2)c1 [TCMDC-136087] | -8.857
Cc1cc(C)cc(NC(=S)NCCCCN2CCN(c3cccc(Cl)c3)CC2)c1 [TCMDC-124057] | 38.25
CN(C)c1ccc(C2c3nc[nH]c3CCN2C(=O)Nc2cccc([N+](=O)[O-])c2)cc1 (stereo not drawn) [TCMDC-141569] | 12.33

SMILES | % Inhibition [%]
O=C(Nc1cccc(CN2CCCN(Cc3ccccc3)CC2)c1)c1cc2ccccc2s1 [TCMDC-141864] | -29.46
COCCNCc1ccc(-c2ccc(CNC3CCN(Cc4ccccc4)CC3)cc2)cc1 [TCMDC-140490] | 23.65
COc1ccc(Nc2nccc(NCC(O)c3ccc(C(F)(F)F)cc3)n2)cc1 (stereo not drawn) [TCMDC-136595] | -79.42
Cc1cc(NCc2ccccc2)nc(NCc2ccccc2)n1 [TCMDC-123662] | 26.39
Cc1cccc(OCCCCON2C(N)=NC(N)=NC2(C)C)c1C [TCMDC-131662] | 9.727
O=C1Nc2cccc3c2C1(CCCCN1CC=C(c2c[nH]c4ncccc24)CC1)CCC3 (stereo not drawn) [TCMDC-140506] | -6.886
CC(CN)OCn1cnc2c(N)ncnc21 (stereo not drawn) [TCMDC-137691] | 4.807
Cc1[nH]c2ccc(O)cc2c1C1CCN(CC2CCN(C(=O)/C=C/c3ccc(Cl)c(Cl)c3)CC2)CC1 [TCMDC-140219] | 39.96
COc1ccc2nccc([C@@H](O)CN3CCC(NC(=O)C(c4cc5ccccc5s4)N4CCN(c5ccccc5OC)CC4)CC3)c2c1 (stereo partly drawn) [TCMDC-140998] | -1.294
COc1ccc(CNCc2ccccc2)cc1-c1ccc(OC)c(S(=O)(=O)NCCN2CCCC2)c1 [TCMDC-132250] | 31.04
Cc1cc(N[C@@H](CC(C)C)C(=O)NC2CCCC2)nc(NCCc2ccc(F)cc2)n1 [TCMDC-134791] | 99.38
O=C(Cc1cc(=O)oc2cc(O)ccc12)NC1CCC(CN2CCC(c3c[nH]c4ccccc34)CC2)CC1 (stereo not drawn) [TCMDC-139882] | -52.99
COc1cc(OC)cc(-c2nnc(Sc3ccc(C#N)c([N+](=O)[O-])c3)n2C)c1 [TCMDC-135576] | 42.48
CNCc1ccc(CN(C)c2nc(N)c3cc(OC)c(OC)cc3n2)cc1 [TCMDC-131896] | 48.14
COc1ccc2nccc([C@@H](O)CN3CCC(NCc4nc5c(F)cc(F)cc5[nH]4)CC3)c2c1 [TCMDC-140664] | -52.05
COCC(=O)N(Cc1ccccc1-c1cccc(CNCc2ccc3c(c2)OCO3)c1)C1CCN(Cc2ccccc2)CC1 [TCMDC-140535] | 7.259
O=C(Nc1ccccc1)N(Cc1cccc(-c2ccc(CNCc3ccc4c(c3)OCO4)cc2)c1)C1CCN(Cc2ccccc2)CC1 [TCMDC-140591] | 67.97
CCCN(Cc1nnc(-c2cccs2)o1)C(=O)CSc1nnnn1-c1cc(C)cc(C)c1 [TCMDC-125265] | 15.05
COc1ccc(-c2ccc(CN(C)C3CCC(NC(=O)c4cc5ccccc5[nH]4)CC3)cc2)cn1 (stereo not drawn) [TCMDC-132893] | 48.26
O=C(CSc1nc2ccccc2c(=O)n1C1CC1)Nc1cc(C(F)(F)F)ccc1Cl [TCMDC-123578] | -84.13
COc1cc2nc(N3CCC(CNC(=O)c4ccc(NC(=O)c5ccc(Cl)cc5)cc4)CC3)nc(N)c2cc1OC [TCMDC-138712] | 79.48
COc1ccc(OC)c(-c2ccc(O)c(CNCC(C)c3ccccc3)c2)c1 (stereo not drawn) [TCMDC-124647] | 7.623
